Assay outcomes as filed in PubChem BioAssay.
Hits are enriched below; roughly 2.6% of the tested compounds scored in any of these assays.
PRMT1 FP inh = PRMT1 methyltransferase inhibitors, primary screen, biochemical, fluorescence polarization; recombinant PRMT1, activity-based probe fluorescence polarization; 370,000 compounds, 1.3% hits; inhibition, % at 2.79 µM;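 active = inhibition above about 21% made by adding two undisclosed values, limit read from the data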
TLR9-MyD88 block = inhibitors of TLR9-MyD88 association in cells, primary screen, cell-based, CHO, BLA complementation, fluorescence. 340,000 compounds, 0.21% hits. AID 504734, 2011. Toll-like receptor 9 (Homo sapiens) + Myeloid differentiation primary response protein …. inhibition, % at 4.98 µM. CCF4 FRET ratio;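 active = inhibition above the mean over all tested compounds plus 3 SD, cut at about 21% in these data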;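 note: 0% = DMSO only wells and 100% = clavulanate BLA inhibitor control wells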
NOD2 RIPK2 PPI = NOD2-RIPK2 binding disruptors in cells, primary screen, fluorescence, CHO cells, BLA complementation | Receptor-interacting serine/threonine-protein kinase 2 (Homo sapiens), O43353 | CCF4 ratio | inhibition, % at 4.98 µM | 360,000 compounds, 0.38% hits | AID 624267, 2012; in the data active = inhibition above about 21%;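 note: 0% = vehicle only and 100% = reference blocker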
TLR4 MyD88 comp = inhibitors of TLR4-MyD88 association in cells, primary screen, cell-based, HeLa CL3-4, BLA complementation, FRET ratio; Toll-like receptor 4 (Homo sapiens) + Myeloid differentiation primary response protein …; HeLa CL3-4 TLR4/MyD88 BLA complementation; inhibition, % at 8.4 µM; 200,000 compounds, 0.18% hits; AID 861, 2007; in the data active = inhibition above about 25%;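 note: 0% = vehicle and 100% = reference inhibitor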
ABHD5-PLIN5 inh = ABHD5-PLIN5 interaction inhibitors, primary screen, cell lysate, split luciferase complementation, luminescence; Split G. princeps luciferase complementation, 4 h; 360,000 compounds, 0.78% hits; inhibition, % at 4 µM;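 active = inhibition above the mean inhibition across every tested compound plus 3 SD, cut at about 22% in these data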;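 note: 0% = DMSO only wells and the 100% control is not disclosed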
Granule exo inh = LAMP-1 surface exposure blockers, TALL-104 cells – cell-based, flow cytometry, MLPCN library, primary screen; TALL-104 LAMP-1 surface exposure; cells stimulated with thapsigargin and PMA; inhibition, % at 10 µM; 360,000 compounds, 0.66% hits;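 active = inhibition above about 55%, limit read from the data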
* hit, by the source's call; / = no result given.

SMILES	PRMT1 FP inh	TLR9-MyD88 block	NOD2 RIPK2 PPI	TLR4 MyD88 comp	ABHD5-PLIN5 inh	Granule exo inh
CN(C)CCCNC(=O)C[C@@H]1CC[C@@H]2[C@H](COc3ccc(NC(=O)c4cccc(F)c4)cc3C(=O)N2C)O1	0	/	/	/	/	/
CCCN(CC1CC1)C(=O)CSc1nnc(-c2ccncc2)n1-c1ccc(OC)cc1	0	/	/	/	/	/
NC(N)=N/N=C(\N=Nc1ccccc1)c1ccc(Cl)cc1	-8	8	4	/	-4	56*
CC(C)OCCCn1c(=NC(=O)c2ccncc2)c(C#N)cc2c(=O)n3ccccc3nc21	5	-12	0	-36	1	0
CC(C)(C)OC(=O)C[C@@H]1C/C=C\C[C@H](CC(=O)N[C@H](CO)Cc2ccccc2)C(=O)N[C@H](C(C)(C)C)COC1=O	-1	0	7	/	3	-3
Cc1n[nH]c(=S)n1/N=C/c1c(O)ccc2ccccc12	1	2	-3	/	0	-2
O=C(Nc1ccc2c(c1)N(Cc1ccccc1)C(=O)c1ccccc1S2)NC1CC1	-2	-7	-3	-10	-6	1
COc1cc(OC)c2c(-c3ccccc3)cc(=O)oc2c1C(CCN1CCCC1)c1ccc2c(c1)OCO2 (configuration not stated)	-1	-11	-6	/	22*	-1
CCOc1ccc(N2C(=O)C(Cl)=C(Nc3ccccc3O)C2=O)cc1	22*	2	2	-22	-2	-6
c1ccc(-c2nccc(-c3ccco3)n2)nc1	1	3	-12	0	-2	-4
COc1cccc(CNC(=O)C2CCCN(c3ncccn3)C2)c1OC (configuration not stated)	1	/	/	/	/	/
Cc1nn(C(=O)c2cccnc2)c(C)c1Sc1ccc(Br)cc1	/	0	5	16	-12	59*
COc1cccc(C(=O)COC(=O)COc2c(C)cc(C)cc2C)c1	-1	-6	0	/	0	-1
COc1ccccc1C(=O)Nc1ccc(S(=O)(=O)Nc2cnc3ccccc3n2)cc1	-6	-7	-22	/	-4	-3
Cc1ccccc1NC(=O)c1c(C)[nH]c(=S)c(C#N)c1-c1ccco1	24*	-13	-2	-2	-1	-4
O=C(O)c1ccnc(SCC(=O)c2ccccc2)c1	23*	-5	-5	-1	-7	1
CC(C)[C@H](NS(=O)(=O)c1ccc(F)cc1F)C(=O)N1CCC[C@H]1C(=O)NCc1ccccc1	-4	/	/	/	/	/
COC(=O)[C@]12C[C@H](CC(=O)NCCCCc3ccccc3)C(=O)N(Cc3ccccc3)C1=C[C@H](C(C)(C)C)O[C@@H]2C	-2	/	/	/	/	/
CC1C/C(=C/c2cccs2)C(=O)/C(=C/c2cccs2)C1 (configuration not stated)	22*	3	2	0	-5	0
CCOC(=O)c1ccc(S(=O)(=O)Nc2nc3cc(S(=O)(=O)NC4=NCCCCC4)ccc3s2)cc1	41*	9	-4	-10	-22	-1
COc1ccc(NC(=S)NNc2ccc([N+](=O)[O-])cc2S(=O)(=O)Nc2ccc(C)cc2C)cc1	24*	6	-6	-15	-23	0
CCOc1ccc(N2C(=O)CC(N3CCN(c4ccc([N+](=O)[O-])cc4)CC3)C2=O)cc1 (configuration not stated)	10	6	0	/	3	8
Cc1nc2sc(C(=O)NCc3ccc4c(c3)OCO4)c(N)c2c(C)c1Cl	22*	/	/	/	/	/
c1ccc(-[n+]2nc(Nc3cccc4ccccc34)sc2-c2c3ccccc3cc3ccccc23)cc1	/	44*	51*	/	11	-4
O=C(CSc1nc2ccccc2c(=O)[nH]1)Nc1ccc([N+](=O)[O-])cc1	-4	-6	6	/	-3	4
Cc1ccccc1N1C(=O)C(Cl)=C(N2CCOCC2)C1=O	8	-3	1	/	4	4
N#CC1=C(N)C2=CCCC[C@H]2[C@H](c2ccc(Br)cc2)C1(C#N)C#N	/	2	3	6	3	-5
Cc1ccccc1OCCCN1CCC(C(O)(c2ccccc2)c2ccccc2)CC1	-2	/	/	/	/	/
COc1ccccc1NC(=O)c1c(N=Cc2cccc([N+](=O)[O-])c2)cnn1C	-4	/	-2	/	1	62*
